From PubChem BioAssay AID1159580 (chemical genetic matrix, 2015)
Screen size: about 5,500 compounds; about 2,000 (36%) were called active. Inconclusive results (about 18%) are left out. Cut-off read from the data, not from the text of the source: active = normalized growth mostly below about 0.91 (no sharp cut-off); inconclusive = no clear call, values can overlap the other calls; inactive = mostly above about 0.92. The list shows a part of the results.

Test: chemical genetic growth profiling, strain panel (AID 1159580);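 note: tested at 20 µM; growth read once vehicle control cultures reached saturation at 30 °C; 1 = growth at the plate median or of vehicle wells; lower values mean less growth of the strain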
Settings: growth OD

Measured: normalized growth

CCCC(C)C1(CC)C(=O)NC(=O)NC1=O (configuration not stated)
inactive: S. cerevisiae deletion strains, locus YJR075W, strain HOC1, stronger effect = lower value 1.04 | S. cerevisiae deletion strains, locus YKL009W, strain mrt4, stronger effect = lower value 1.03 | S. cerevisiae deletion strains, locus YKL068W, stronger effect = lower value 1.01 | S. cerevisiae deletion strains, locus YKL085W, strain MDH1 (second series), stronger effect = lower value 1.02 | S. cerevisiae deletion strains, locus YKL085W, strain MDH1, stronger effect = lower value 1.02 | S. cerevisiae deletion strains, locus YKL160W, strain elf1, stronger effect = lower value 1 | S. cerevisiae deletion strains, locus YKL190W, strain CNB1, stronger effect = lower value 1.02 | S. cerevisiae deletion strains, locus YKR001C, strain vps1, stronger effect = lower value 1.03 | S. cerevisiae deletion strains, locus YKR026C, strain gcn3, stronger effect = lower value 0.998 | S. cerevisiae deletion strains, locus YKR091W, strain srl3, stronger effect = lower value 1 | S. cerevisiae deletion strains, locus YLL001W, strain dnm1, stronger effect = lower value 0.994 | S. cerevisiae deletion strains, locus YLL026W, stronger effect = lower value 1 | S. cerevisiae deletion strains, locus YLL041C, strain sdh2, stronger effect = lower value 1 | S. cerevisiae deletion strains, locus YLR027C, strain aat2, stronger effect = lower value 0.998 | S. cerevisiae deletion strains, locus YLR039C, strain RIC1, stronger effect = lower value 1.1 | S. cerevisiae deletion strains, locus YLR058C, strain SHM2, stronger effect = lower value 1.01 | S. cerevisiae deletion strains, locus YLR102C, strain apc9, stronger effect = lower value 1.02 | S. cerevisiae deletion strains, locus YLR113W, strain HOG1, stronger effect = lower value 0.985 | S. cerevisiae deletion strains, locus YLR221C, strain rsa3, stronger effect = lower value 1 | S. cerevisiae deletion strains, locus YLR258W, strain gsy2, stronger effect = lower value 1 | S. cerevisiae deletion strains, locus YLR262C, strain YPT6 (second series), stronger effect = lower value 1.02 | S. cerevisiae deletion strains, locus YLR262C, strain YPT6, stronger effect = lower value 1.11 | S. cerevisiae deletion strains, locus YLR268W, strain sec22, stronger effect = lower value 1.01 | S. cerevisiae deletion strains, locus YLR320W, strain mms22, stronger effect = lower value 1.01 | S. cerevisiae deletion strains, locus YLR330W, strain CHS5, stronger effect = lower value 1.01 | S. cerevisiae deletion strains, locus YLR342W, strain FKS1 (second series), stronger effect = lower value 1.04 | S. cerevisiae deletion strains, locus YLR342W, strain FKS1, stronger effect = lower value 1 | S. cerevisiae deletion strains, locus YLR357W, strain rsc2, stronger effect = lower value 0.984 | S. cerevisiae deletion strains, locus YLR370C, strain arc18, stronger effect = lower value 1 | S. cerevisiae deletion strains, locus YLR371W, strain rom2, stronger effect = lower value 1.02 | S. cerevisiae deletion strains, locus YLR384C, strain iki3, stronger effect = lower value 0.996 | S. cerevisiae deletion strains, locus YLR418C, strain cdc73, stronger effect = lower value 1.05 | S. cerevisiae deletion strains, locus YML016C, strain PPZ1, stronger effect = lower value 1.01 | S. cerevisiae deletion strains, locus YML032C, strain rad52, stronger effect = lower value 1.02 | S. cerevisiae deletion strains, locus YML120C, strain ndi1, stronger effect = lower value 1.02 | S. cerevisiae deletion strains, locus YML124C, strain tub3, stronger effect = lower value 1.02 | S. cerevisiae deletion strains, locus YMR058W, strain fet3, stronger effect = lower value 1.01 | S. cerevisiae deletion strains, locus YMR078C, strain ctf18, stronger effect = lower value 1.02 | S. cerevisiae deletion strains, locus YMR125W, strain sto1, stronger effect = lower value 0.996 | S. cerevisiae deletion strains, locus YMR129W, stronger effect = lower value 0.997 | S. cerevisiae deletion strains, locus YMR205C, strain PFK2, stronger effect = lower value 0.992 | S. cerevisiae deletion strains, locus YMR223W, strain ubp8, stronger effect = lower value 1.04 | S. cerevisiae deletion strains, locus YMR231W, strain pep5, stronger effect = lower value 1 | S. cerevisiae deletion strains, locus YMR263W, strain SAP30, stronger effect = lower value 1.02 | S. cerevisiae deletion strains, locus YMR307W, strain GAS1, stronger effect = lower value 1.12 | S. cerevisiae deletion strains, locus YNL067W, strain RPL9B, stronger effect = lower value 1.01 | S. cerevisiae deletion strains, locus YNL071W, strain lat1, stronger effect = lower value 1.01 | S. cerevisiae deletion strains, locus YNL128W, strain TEP1, stronger effect = lower value 1.02 | S. cerevisiae deletion strains, locus YNL153C, strain GIM3, stronger effect = lower value 1 | S. cerevisiae deletion strains, locus YNL183C, strain NPR1, stronger effect = lower value 0.922 | S. cerevisiae deletion strains, locus YNL209W, strain ssb2, stronger effect = lower value 1 | S. cerevisiae deletion strains, locus YNL233W, strain BNI4, stronger effect = lower value 1.01 | S. cerevisiae deletion strains, locus YNL248C, strain rpa49, stronger effect = lower value 1 | S. cerevisiae deletion strains, locus YNL250W, strain rad50, stronger effect = lower value 1.02 | S. cerevisiae deletion strains, locus YNL271C, strain bni1, stronger effect = lower value 1.03 | S. cerevisiae deletion strains, locus YNL298W, strain CLA4, stronger effect = lower value 1.03 | S. cerevisiae deletion strains, locus YNL307C, strain MCK1, stronger effect = lower value 1.03 | S. cerevisiae deletion strains, locus YNL322C, strain KRE1 (second series), stronger effect = lower value 0.997 | S. cerevisiae deletion strains, locus YNL322C, strain KRE1, stronger effect = lower value 1.01 | S. cerevisiae deletion strains, locus YNR049C, strain mso1, stronger effect = lower value 0.998 | S. cerevisiae deletion strains, locus YNR052C, strain pop2, stronger effect = lower value 1.02 | S. cerevisiae deletion strains, locus YOL006C, strain TOP1, stronger effect = lower value 1.07 | S. cerevisiae deletion strains, locus YOL012C, strain htz1 1.23 | S. cerevisiae deletion strains, locus YOL147C, strain pex11, stronger effect = lower value 1 | S. cerevisiae deletion strains, locus YOR001W, strain rrp6, stronger effect = lower value 0.999 | S. cerevisiae deletion strains, locus YOR061W, strain CKA2, stronger effect = lower value 1.02 | S. cerevisiae deletion strains, locus YOR069W, strain VPS5, stronger effect = lower value 1.01 | S. cerevisiae deletion strains, locus YOR070C, strain gyp1, stronger effect = lower value 1 | S. cerevisiae deletion strains, locus YOR080W, strain dia2, stronger effect = lower value 0.998 | S. cerevisiae deletion strains, locus YOR083W, strain WHI5, stronger effect = lower value 1.01 | S. cerevisiae deletion strains, locus YOR106W, strain vam3, stronger effect = lower value 1.02 | S. cerevisiae deletion strains, locus YOR136W, strain idh2, stronger effect = lower value 1.02 | S. cerevisiae deletion strains, locus YOR144C, strain elg1, stronger effect = lower value 1.01 | S. cerevisiae deletion strains, locus YOR184W, strain ser1, stronger effect = lower value 1.06 | S. cerevisiae deletion strains, locus YOR231W, strain MKK1, stronger effect = lower value 0.996 | S. cerevisiae deletion strains, locus YOR265W, strain rbl2, stronger effect = lower value 1 | S. cerevisiae deletion strains, locus YOR270C, strain vph1, stronger effect = lower value 1.01 | S. cerevisiae deletion strains, locus YOR290C, strain snf2, stronger effect = lower value 1.02 | S. cerevisiae deletion strains, locus YOR316C, strain cot1, stronger effect = lower value 1.03 | S. cerevisiae deletion strains, locus YPL051W, strain arl3, stronger effect = lower value 1.01 | S. cerevisiae deletion strains, locus YPL055C, strain LGE1, stronger effect = lower value 1.04 | S. cerevisiae deletion strains, locus YPL078C, strain atp4, stronger effect = lower value 0.999 | S. cerevisiae deletion strains, locus YPL106C, strain sse1, stronger effect = lower value 0.996 | S. cerevisiae deletion strains, locus YPL240C, strain hsp82, stronger effect = lower value 1.02 | S. cerevisiae deletion strains, locus YPL241C, strain CIN2, stronger effect = lower value 1.01 | S. cerevisiae deletion strains, locus YPL256C, strain CLN2, stronger effect = lower value 0.981 | S. cerevisiae deletion strains, locus YPR119W, strain clb2, stronger effect = lower value 1.01 | S. cerevisiae deletion strains, locus YPR141C, strain kar3, stronger effect = lower value 1.02 | S. cerevisiae deletion strains, locus YPR163C, strain tif3, stronger effect = lower value 1.01 | S. cerevisiae deletion strains, locus YPR167C, strain met16, stronger effect = lower value 1.02 | S. cerevisiae deletion strains, strain wtn01, stronger effect = lower value 1.02 | S. cerevisiae strains, strain wild type, stronger effect = lower value 1.01
